Reference: PubChem BioAssay AID504339 (National Center for Advancing Translational Sciences (NCATS), 2011)
The whole screen tested about 390,000 compounds, of which about 17,000 (4.4%) were called active. Roughly 8% stayed inconclusive and do not appear here. Calls come from the whole dose curve; as a rule, active = well fitted inhibition curve with a large enough effect; inconclusive = small, poorly fitted or top-dose-only effect; inactive = no such curve, though single readings can be large or run the other way. This excerpt belongs to a sample that is enriched for actives.

Target: Lysine-specific demethylase 4A (Homo sapiens) (UniProt O75164)
Sequence (O75164 whole entry, looked up, the tested form may be a part): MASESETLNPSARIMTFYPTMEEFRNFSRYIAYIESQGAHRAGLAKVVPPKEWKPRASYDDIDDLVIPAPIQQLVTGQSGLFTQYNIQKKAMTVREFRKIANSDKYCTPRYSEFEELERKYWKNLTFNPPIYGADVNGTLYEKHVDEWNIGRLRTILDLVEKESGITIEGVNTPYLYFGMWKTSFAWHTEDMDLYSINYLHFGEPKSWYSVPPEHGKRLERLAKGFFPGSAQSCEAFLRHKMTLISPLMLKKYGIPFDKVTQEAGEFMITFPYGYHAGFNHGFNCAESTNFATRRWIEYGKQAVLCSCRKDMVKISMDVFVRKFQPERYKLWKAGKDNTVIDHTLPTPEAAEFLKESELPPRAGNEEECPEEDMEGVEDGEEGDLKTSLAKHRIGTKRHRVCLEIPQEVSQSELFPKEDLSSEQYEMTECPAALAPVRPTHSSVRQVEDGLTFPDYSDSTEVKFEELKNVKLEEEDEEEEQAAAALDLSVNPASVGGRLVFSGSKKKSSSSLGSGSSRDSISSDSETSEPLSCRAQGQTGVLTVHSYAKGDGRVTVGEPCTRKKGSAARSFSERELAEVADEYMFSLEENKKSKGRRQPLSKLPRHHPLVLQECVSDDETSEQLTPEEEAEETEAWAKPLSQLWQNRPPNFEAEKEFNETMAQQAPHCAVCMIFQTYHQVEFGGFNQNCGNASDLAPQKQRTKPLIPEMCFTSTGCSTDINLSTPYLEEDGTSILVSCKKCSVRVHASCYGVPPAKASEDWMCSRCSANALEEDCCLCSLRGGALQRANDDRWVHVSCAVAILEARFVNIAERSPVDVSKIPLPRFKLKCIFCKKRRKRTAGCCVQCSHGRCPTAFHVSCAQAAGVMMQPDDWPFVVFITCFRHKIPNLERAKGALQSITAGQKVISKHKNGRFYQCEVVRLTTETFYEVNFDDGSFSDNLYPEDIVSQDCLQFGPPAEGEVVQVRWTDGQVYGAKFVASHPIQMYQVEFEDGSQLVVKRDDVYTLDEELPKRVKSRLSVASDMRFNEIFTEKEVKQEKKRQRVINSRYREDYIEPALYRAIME
Test: qHTS Assay for Inhibitors of JMJD2A-Tudor Domain; note: nearly all actives have a fitted effect of over 50% in size
Conditions: AlphaScreen JMJD2A-Tudor / H3K4me3 peptide binding; series mostly up to 114 µM; activity change, negative = inhibition: at the top concentration
From the text: JMJD2A is a jumonji-domain-containing lysine demethylase that uses Fe(II) together with 2-OG to effect oxidative demethylation of histones. Methylation is one of many […] modification that affect epigenetic transcription. […] It is proposed that the functions of JmjD2A binding to the histones, is to maintain marks after they are installed and to spread the modifications by […], establishing a self-propagating cycle for rapid methylation over a large area of chromatin. […] Thus, small molecule targeting of the JMJD2A-tudor domain interaction with its target methylhistone mark is expected to enable sophisticated experiments probing the fine regulatory pathways leading to selective demethylation of a given methyllysine locus based on the methylation state of adjacent histone marks. A quantitative high throughput AlphaScreen has been developed to identify small molecule inhibitors based on a protocol published by NCGC and SGC [4].
Although AlphaScreen has significant advantages with its utility in a variety of epigenetic target assays, the primary screening data provided in this deposition should be used with caution due to the prevalence of screening artifacts. The top compound concentration tested was high (>100uM) in this assay, which increases number of actives and potential artifacts. An AlphaScreen counterscreen is highly recommended to be run against any putative actives to eliminate non-specific artifacts. Alternatively, one can use other AlphaScreen assays in PubChem to filter out promiscuous hits.
[1] Lee, J. et al. Distinct binding modes specify the recognition of methylated histone H3K4 and H4K20 by JMJD2A-tudor. Nat Struct Mol Biol. 15(1); 109-11. 2008. PMID: 18084306
[2] Yasgar, et al. Compound Management for Quantitative High-Throughput Screening. JALA. 2008 Apr;13(2):79-89. PMID: 18496600
[3] Inglese, et al. Quantitative high-throughput screening: a titration-based approach that efficiently identifies biological activities in large chemical libraries. Proc Natl Acad Sci. 1;103(31):11473-8. 2006. PMID: 16864780
[4] Quinn et al. A homogeneous method for investigation of methyl-dependent protein-protein interactions in epigenetics. Nucleic Acids Res., 38(2):e11. 2010. PMID: […]
[5] Baell,Holloway. New substructure filters for removal of pan assay interference compounds (PAINS) from screening libraries and for their exclusion in bioassays. J Med Chem. 53(7):2719-40. 2010. PMID: 20131845
NIH Molecular Libraries Probe Production Network [MLPCN]
NIH Chemical Genomics Center [NCGC]
Structural Genomics Consortium (SGC)
To each well of a 1,536w plate, 2ul of JMJD2A-Tudor (final 100nM) and 1ul biotinylated histone peptide methylated at Lys4 [b-H3(1-18)K4me3] (final 50nM) were added in 1x PBS buffer, pH 7.4, containing 0.01% Tween-20, using a nanoliter dispenser. Formation of a protein-peptide complex proceeded at room temperature for 30 min. A Kalypsys pin-tool transferred 23nl of library compound solution in DMSO to each well. Following a 30 min incubation of the protein-peptide complex with compounds at room temperature, a mixture of 40 µg/mL each streptavidin-coated donor and nickel chelate acceptor AlphaScreen beads (final 10 µg/mL) was added in a 1ul dispense for a final volume of 4ul, followed by a brief centrifugation (1000 rpm, 1 min). Plates were incubated protected from the light for 20 min at room temperature. Microplates were then read on an EnVision multilabel plate reader using the 1,536 plate HTS AlphaScreen aperture (excitation time 80 ms, measurement time 240 ms).
% is set by controls: 0 for no effect and ±100 for the full control effect; potency is the fitted concentration of half-maximal effect.

Potency, active:
c1coc(CCNc2ncnc3ccc(-c4ccc5c(c4)OCO5)cc23)c1 56.2 µM
CC(C)CCNc1nc(N2CCCC2)c2c(c1C#N)CCN(C)C2 44.7 µM
OCCN(Cc1ccccc1)Cc1ccc(Cl)cc1 10 µM
Oc1ccc(N=Nc2nccs2)c(O)c1 35.5 µM
COc1ccccc1C1=Nc2cccc3cccc(c23)N1 50.1 µM
COc1ccc(/C(O)=C2\C(=O)C(=O)N(Cc3ccco3)C2c2ccc(OC)cc2OC)cc1 (centres undefined) 20 µM
Cc1cc(NC(=O)Nc2ccccc2[N+](=O)[O-])no1 22.4 µM
S=c1[nH]nc2c3c4c(sc3ncn12)CCCC4 22.4 µM
C=CCn1c(-c2ccc3[nH]c(C)c(C)c3c2)n[nH]c1=S 50.1 µM
Cc1ccc(C(C)C)cc1OCCN1CCCC1 79.4 µM
COc1cccc(CNCc2ccc3c(c2)OCO3)c1 1.78 µM
COc1ccc2c(c1)c(=Cc1ccc(N(C)C)cc1)c1cc(-c3ccccc3)[n+](C)n12 22.4 µM
CSc1ccccc1NC(=O)CCS(=O)(=O)c1nc(-c2cccs2)cc(C(F)(F)F)n1 22.4 µM
O=C(/C=C/Sc1ncn[nH]1)c1ccc(Cl)cc1 31.6 µM
O=c1cc(CO)oc(C(Nc2cccc([N+](=O)[O-])c2)c2ccccn2)c1O (centres undefined) 50.1 µM
Cc1nc2ccccc2nc1N/N=C/c1ccc(O)cc1O 14.1 µM
Cc1cccc(OCC(O)CN2CCN(CCN3C(=O)c4cccc5cccc(c45)C3=O)CC2)c1C (centres undefined) 39.8 µM
COc1ccc(N2CCN(C(=O)CSc3nc4cc(OC)c(OC)cc4cc3C#N)CC2)cc1 56.2 µM

Potency, inactive:
COc1ccccc1CNC(=O)CCn1c(=O)c2ccccc2n(CC(=O)Nc2ccc(Br)cc2F)c1=O

Activity change, negative = inhibition, inactive:
CC(Cc1cccs1)N(Cc1ccc(Cl)cc1)C(=O)c1ccncc1 (centres undefined) -4.03%
COc1ccc(OC)c(-n2nnc(-c3nc(-c4cc(OC)c(OC)c(OC)c4)no3)c2C)c1 -14%
O=C(Cn1cnc2c(OCc3ccccc3)ncnc21)NCCCn1ccnc1 -13.8%
CCc1cccc(NC(=O)Cn2nc(CC)n3c(cc4cc(C)ccc43)c2=O)c1 0%
COC(=O)c1ccccc1NC(=O)C(Cc1ccccc1)N1Cc2ccccc2C1=O (centres undefined) -12.9%
CCS(=O)(=O)N1Cc2ccccc2CC1C(=O)Nc1ccc(OC)cc1OC (centres undefined) -9.15%
CCOc1ccc(NC(=O)c2c(NC(=O)Cc3ccccc3)sc3c2CCC(C)C3)cc1 (centres undefined) -34%
CC(CCCc1ccccc1)NC(=O)c1nn(-c2ccc(Cl)cc2)nc1CO (centres undefined) -3.77%
OCCNCCOc1ccc(Cl)c(Cl)c1 -8.78%
C/C=C(\C)C(=O)N1CC2(CC(c3cccc(NC(=O)CCCCC)c3)=NO2)C[C@@H]1C(N)=O (some centres undefined) -18.7%
Cc1c(Cl)cccc1NC(=O)CCS(=O)(=O)c1ccc2c(c1)oc(=O)n2C -10.4%
Cc1ccccc1NC(=O)Cn1c(=O)n(CCc2ccccc2)c(=O)c2ccccc21 -13%
C[n+]1ccc(C(=O)NCc2ccccc2)cc1 7.97%
CCCCNC(=O)c1ccc2c(c1)NC(=O)C(C(C)C)N2 (centres undefined) -9.9%
CCCc1cc(=O)oc2c(C)c(O)c(CN3CCCCC3)cc12 -15.6%
Cc1ccc(C)c(Oc2c(C(F)(F)F)oc3c(CN4CCN(C)CC4)c(O)ccc3c2=O)c1 -15.4%
COC(=O)CN1C(=O)CSc2ccc(S(=O)(=O)Nc3cc(C)ccc3C)cc21 -13.4%
O=C(NCc1ccc(F)cc1)c1ccc2nc(N3CCCCC3)sc2c1 -13.4%
CCc1ccc(S(=O)(=O)Nc2cc3c(C(=O)OCc4ccccc4)c(C)oc3c3ccccc23)cc1 -19%
c1ccc2c(CNn3cnnc3)cccc2c1 0% [at 11.4 µM]
COc1ccc(S(=O)(=O)N2CCCC(C(=O)N3CCN(C)CC3)C2)cc1C (centres undefined) -6.21%
COc1ccc([C@H]2CC(=O)C=C(c3ccc(C)cc3)C2)cc1 4.23%
O=C(CN1C(=O)S/C(=C\c2ccccc2F)C1=O)NCCCn1ccnc1 -14.5%
CC(C)(C)c1ccc(OCC(=O)N2CCC(c3nc4ccccc4s3)CC2)cc1 -13.2%
Cc1cccc(OCC(=O)N(Cc2ccc(C(C)C)cc2)Cc2ccco2)c1C 14.5%
CCOc1cc(C(=O)NCCc2csc3nc(-c4ccc(C)cc4)nn23)cc(OCC)c1OCC 3.3%
CCSc1ncc(Cl)c(C(=O)Nc2c(C(=O)c3ccccc3)oc3ccccc23)n1 -25%
Cc1nn(C(C)C(=O)Nc2ccc(C(C)C)cc2)c(=O)c2c1sc1ccccc12 (centres undefined) -22.2%
Cc1ccccc1CNC(=O)c1cccc(NC(=O)c2nsc3ccccc23)c1 -2.6%
O=C(NCCCN1CCOCC1)c1cc(-c2ccc(Cl)cc2)on1 -12.8%
CC(C)C(=O)Nc1nc2c(s1)CC(C(C)(C)C)CC2 (centres undefined) 4.64%
Cc1ccc(C(=O)N/C(=C/c2cccs2)C(=O)NCC2CCCO2)cc1 (centres undefined) -4.23%
COc1cc(CN(CC2CCCO2)C(=O)c2ccccc2F)cc(OC)c1OC (centres undefined) -20.4%
CN(C(=O)CN(CCO)CC(=O)N(C)C(C)(C)Cc1ccccc1)C(C)(C)Cc1ccccc1 -18.7%
O=C(Cc1ccccc1)NNC(=O)C1CCN(c2ncccn2)CC1 2.84%
Cc1ccccc1CNC(=O)CSc1nnc(C)c2c(C)n(-c3ccccc3)nc12 -0.345%
Cc1oc(-c2ccccc2Cl)[n+]([O-])c1C -11.7%
CCN(CC)CCNC(=O)c1cc2c(=O)oc3ccc(C)cc3c2s1 5.72%
COc1ccc(CCNC(=O)c2cn(C)c3ccc(S(=O)(=O)N(C)C4CCCCC4)cc3c2=O)cc1OC -4.33%
COC(=O)c1sc2ncccc2c1-n1c(C)ccc1C -14.4%
Cc1cc(=O)oc2cc(OCC(=O)N3CCN(c4ccc(F)cc4)CC3)c(Cl)cc12 -18.3%
COc1cccc(OCC(O)CNC(=O)c2oc3c(C)c(C)ccc3c2C)c1 (centres undefined) -29.9%
COc1cccc(C(=O)NCc2ccc3c(c2)CCN3C(=O)c2ccncc2)c1 -10.3%
Cc1ccc(C)c(N2CCN(C(=O)Cc3c(C(=O)O)c(C)cn3C)CC2)c1 -20.3%
CCOC(=O)C1CCN(c2ccc(C(=O)O)cc2[N+](=O)[O-])CC1 -9.25%
CCCOc1cccc(C(=O)Nc2cccc(NC(=O)c3ccc(C(C)(C)C)cc3)c2)c1 -10.5%
CCOc1ccc(Nc2c(S(=O)(=O)c3ccccc3)cnc3ccccc23)cc1 -23.3%
CC(C)Cn1c(=O)c2ccccc2n2c(CCC(=O)N3CCN(c4cccc(Cl)c4)CC3)nnc12 -13.8%
O=C(CCc1ccccc1)NCc1ccc2c(c1)CCN2C(=O)c1ccccc1 3.33%
Cn1nnnc1SCCCNCc1cccc(OCc2ccc(Cl)cc2)c1 -10.9%
CC(=O)N1CCCc2cc(S(=O)(=O)N3CCC(C(=O)NCc4ccc(C)cc4)CC3)ccc21 -11.6%
Cc1nc2nc(SCC(=O)N(Cc3ccccc3)C(C)C)nn2c(C)c1Cc1ccccc1Cl -9.9%
COc1ccc(CC(=O)Nc2c(C(N)=O)oc3ccccc23)cc1 13.2%
CCc1nn(CCCC(=O)NCc2ccccc2OC)c(=O)c2cc3occc3n12 4.03%
COc1ccccc1C1/C(=C(/O)c2ccc(C)cc2)C(=O)C(=O)N1Cc1ccco1 (centres undefined) -7.61%
CCN1CCN(Cc2c(O)ccc3oc(C)c(C(=O)Nc4ccc(C)cc4C)c23)CC1 -20.1%
O=C(CCCn1c(=O)c2cccn2c2cccnc21)NCc1ccc(F)cc1 -6.59%
CCOC(=O)c1ccc(NC(=O)Cn2c(=O)cc(C)c3c(C)nn(-c4cccc(F)c4)c32)cc1 -6.67%
Cc1ccc(Cn2ncc3c4sc(C)cc4n(C)c3c2=O)c(C)c1 -15.8%
C=CCc1ccccc1OCC(O)CN1CCN(CCO)CC1 (centres undefined) -2.49%
CCc1c(Nc2ccccc2C)nc(N)[nH]c1=O -16.6%
O=C(O)c1ccc(-n2nc(-c3ccccc3)c3ccccc3c2=O)cc1 -7.69%
COc1ccc(-c2cc(C(=O)NCc3cc(OC)c(OC)c(OC)c3)[nH]n2)cc1 9.66%
COc1ccc(N2CCN(C3=NS(=O)(=O)C(c4cccc(Br)c4)=C3C)CC2)cc1 -12.9%
CCc1ccc(NC(=O)c2cc(S(=O)(=O)NC3CCCCCC3)ccc2F)cc1 -16.5%
CCCS(=O)(=O)C(=C1Nc2ccccc2N1)S(=O)(=O)CCC -0.758%
Cc1ccc(-n2c(=O)c3cccnc3n2CC(=O)NCc2ccc(F)cc2)cc1C 3.75%
Cc1ccc(S(=O)(=O)N2CCN(C)CC2)cc1 -7.48%
Cc1ccc(C)c(N2CCN(CCCNC(=O)Nc3ccc(Cl)cc3)CC2)c1 -24%
CN(C)S(=O)(=O)N1CCN(c2ccc([N+](=O)[O-])cc2)CC1 -14.7%
CCc1ccccc1NC(=O)N1CCN(C(=O)c2nsc3ccccc23)CC1 -18.2%
Oc1c(C(c2ccccc2Cl)N2CCOCC2)sc2nc(-c3ccco3)nn12 (centres undefined) -16.6%
COc1ccc(N2C(=O)CC(SC(C)C)C2=O)cc1 (centres undefined) -6.9%
O=C(CSCc1cnn(-c2ccccc2)c1-n1cccc1)NCc1ccccc1Br -4.97%
Cc1ccc(NC(=O)Cc2ccc(NC(=O)N3CCCCc4ccccc43)cc2)cc1 -23%
CCOc1cccc2sc(N3CCN(C(=O)C4CC4)CC3)nc12 -8.44%
CCC(=O)Nc1nc(C)c(C(=O)Nc2cccc(Cl)c2)s1 -14.8%
CCOc1ccc(NC(=O)CCS(=O)(=O)c2cccc3nsnc23)cc1 -25%
CCOc1ccccc1NC(=O)c1ccc2c(c1)CCN2S(=O)(=O)c1ccc(C)cc1 -6.6%
Cc1ccc(NC(=O)/C(=C\c2ccccc2)NC(=O)c2ccco2)cc1 -1.39%
